From the antibiotic and cytotoxicity screens of Wong et al. (2023)
About 1,500 (3.8%) of roughly 39,000 compounds were called active. The sample holds actives, similar compounds and a random draw of the others, so the mix is not that of the screen.

These compounds were tested on HSkMC (human skeletal muscle cells) (assay: cytotoxicity call (relative viability < 0.9)). Details: 10 µM.

SMILES | cytotoxicity call
C[C@@H]1CN([C@@H](C)CO)C(=O)c2cc(NC(=O)NC3CCCCC3)ccc2O[C@@H](C)CCCCO[C@H]1CN(C)C(=O)c1ccncc1 | inactive
C[C@@H]1CN([C@@H](C)CO)C(=O)c2cc(NC(=O)Cc3ccccc3)ccc2O[C@@H]1CN(C)Cc1ccc(Oc2ccccc2)cc1 | active
C[C@H](CO)N1C[C@H](C)[C@H](CN(C)S(=O)(=O)c2cccc(F)c2)Oc2ncc(C#CC3(O)CCCC3)cc2C1=O | inactive
COCC#Cc1ccc([C@H]2[C@H](CO)N3C(=O)CN(C(=O)CN4CCOCC4)C[C@@H]23)cc1 | inactive
C[C@]12C=CC(=O)N[C@@H]1CC[C@@H]1[C@@H]2CC[C@]2(C)[C@@H](C(=O)Nc3cc(C(F)(F)F)ccc3C(F)(F)F)CC[C@@H]12 | inactive
C[C@H](CO)N1C[C@H](C)[C@@H](CN(C)S(=O)(=O)c2cccs2)OCCCC[C@H](C)Oc2ccc(NC(=O)Nc3ccc4c(c3)OCO4)cc2C1=O | active
CN1C(=O)c2cc(NC(=O)Nc3cccc(C#N)c3)ccc2OC[C@H]2O[C@@H](CC(=O)Nc3ccc4c(c3)CCC4)CC[C@@H]21 | inactive
C[C@H]1CN([C@@H](C)CO)C(=O)CCCn2nncc2CO[C@H]1CN(C)C(=O)CCCN(C)C | inactive
Cc1ccc(S(=O)(=O)N(C)C[C@H]2Oc3ccc(NS(=O)(=O)c4ccc(F)cc4)cc3CC(=O)N([C@H](C)CO)C[C@H]2C)cc1 | inactive
CN1CCN(C(=O)[C@H]2[C@H](CO)[C@H]3Cn4c(ccc(C5=CCCC5)c4=O)[C@@H]2N3S(C)(=O)=O)CC1 | inactive
COc1cccc(S(=O)(=O)N(C)C[C@H]2Oc3cc(Br)ccc3S(=O)(=O)N([C@@H](C)CO)C[C@H]2C)c1 | inactive
COCC(=O)N[C@@H]1C[C@H](CO)[C@H](O)C1 | inactive
C[C@H](CO)N1C[C@H](C)[C@H](CN(C)C(=O)Nc2ccnc(N3CCOCC3)c2)OCc2cn(nn2)CCCC1=O | inactive
Cc1coc(C)c1C(=O)O[C@@H]1O[C@@H](C)[C@H](O)[C@@H](O)[C@H]1O | active
Cc1ccc(S(=O)(=O)Nc2ccc3c(c2)CC(=O)N([C@@H](C)CO)C[C@H](C)[C@H](CN(C)Cc2ccc(-c4ccccc4)cc2)O3)cc1 | active
COCC(=O)N1C[C@@H](C)[C@H](OC)CN(C)C(=O)c2ccc(NC(=O)c3ccc(F)cc3)cc2OC[C@@H]1C | inactive
C[C@@H]1CN([C@@H](C)CO)C(=O)c2cccc(NS(=O)(=O)c3cn(C)cn3)c2O[C@H]1CN(C)C(=O)Nc1ccccc1 | inactive
O=C(C[C@H]1C[C@H]2c3cc(NC(=O)Nc4ccccc4F)ccc3O[C@H]2[C@H](CO)O1)NCc1ccc(Oc2ccccc2)cc1 | inactive
C[C@@H]1CN([C@H](C)CO)C(=O)c2cc(NC(=O)NC3CCCCC3)ccc2O[C@@H](C)CCCCO[C@@H]1CN(C)Cc1ccc(C(F)(F)F)cc1 | inactive
C[C@@H]1CN([C@@H](C)CO)C(=O)c2cccc(NC(=O)C3CCCCC3)c2O[C@H]1CN(C)Cc1ccc(Oc2ccccc2)cc1 | inactive
C[C@@H]1CCCCO[C@H](CN(C)C(=O)Nc2ccc3c(c2)OCO3)[C@@H](C)CN([C@@H](C)CO)C(=O)c2cc(NS(=O)(=O)c3cccs3)ccc2O1 | inactive
C[C@@H]1CN([C@H](C)CO)C(=O)c2c(c3ccccc3n2C)-c2ccccc2CO[C@@H]1CN(C)C(=O)Nc1ccc(-c2ccccc2)cc1 | inactive

SMILES | cytotoxicity call
Cc1noc(C)c1NC(=O)Nc1ccc2c(c1)CC(=O)N([C@H](C)CO)C[C@H](C)[C@H](CN(C)S(=O)(=O)c1ccccc1)O2 | inactive
Cc1noc(C)c1S(=O)(=O)N(C)C[C@@H]1Oc2ccc(NC(=O)NC3CCCCC3)cc2CC(=O)N([C@H](C)CO)C[C@H]1C | inactive
C[C@@H]1CN([C@@H](C)CO)C(=O)c2cc(NC(=O)Nc3cccc4ccccc34)ccc2O[C@@H](C)CCCCO[C@@H]1CN(C)CC1CCCCC1 | active
COc1ccc2c3c([nH]c2c1)[C@@H](CO)N(Cc1ccc(cc1)Cl)C[C@]13CCN(CC1)Cc1ccccc1 | active
C[C@@H]1CN([C@@H](C)CO)C(=O)Cc2cc(NS(=O)(=O)c3ccc(F)cc3)ccc2O[C@@H]1CN(C)Cc1ccc(Oc2ccccc2)cc1 | active
CC(=O)Nc1nnc2n1CCS2 | inactive
C[C@@H]1CN([C@H](C)CO)C(=O)Cc2cc(NC(=O)C3CC3)ccc2O[C@@H]1CN(C)C(=O)Nc1ccc2c(c1)OCO2 | inactive
CC1=C(CCC(=O)O)c2cc3[nH]c(cc4nc(cc5[nH]c(cc1n2)c(C)c5C(C)O)C(C)=C4C(C)O)c(C)c3CCC(=O)O (stereo not drawn) | inactive
C[C@H](CO)N1C[C@H](C)[C@@H](CN(C)Cc2ccc(Cl)c(Cl)c2)Oc2c(NC(=O)Nc3cccc4ccccc34)cccc2C1=O | active
C[C@@H]1CN([C@H](C)CO)C(=O)c2cccc(NC(=O)Nc3ccc(F)cc3)c2O[C@@H]1CN(C)Cc1ccc(Cl)c(Cl)c1 | inactive
C[C@@H]1CN([C@H](C)CO)C(=O)c2cc(NC(=O)Nc3ccc(C(F)(F)F)cc3)ccc2O[C@@H](C)CCCCO[C@@H]1CN(C)Cc1ccc2c(c1)OCO2 | active
C[C@H](CO)N1C[C@H](C)[C@H](CN(C)C(=O)Nc2cccc3ccccc23)Oc2ccc(NC(=O)Cc3cn(C)c4ccccc34)cc2C1=O | inactive
C[C@@H]1CN([C@@H](C)CO)C(=O)c2cc(NS(=O)(=O)c3cn(C)cn3)ccc2O[C@@H](C)CCCCO[C@@H]1CN(C)C(=O)Nc1cccc2ccccc12 | active
COCC(=O)Nc1ccc2c(c1)CC(=O)N2 | inactive
Cc1nnnn1CC(=O)Nc1ccc(F)cc1 | inactive
C[C@@H]1CCCCO[C@H](CN(C)C(=O)c2ccncc2)[C@H](C)CN([C@@H](C)CO)C(=O)c2cc(NC(=O)C3CCCCC3)ccc2O1 | inactive
C=CCOC(=O)[C@H]1[C@@H]2C(=O)O[C@@H](c3ccccc3)[C@@H](c3ccccc3)N2[C@@H](c2ccc(OCCOC(=O)[C@H]3C[C@H]4C(=O)NCC(=O)N4[C@H]3c3ccc(O)cc3)cc2)[C@]12C(=O)Nc1ccc(I)cc12 | inactive
Cc1noc(C)c1S(=O)(=O)N(C)C[C@@H]1OCCCC[C@@H](C)Oc2ccc(NS(C)(=O)=O)cc2C(=O)N([C@@H](C)CO)C[C@@H]1C | inactive
Nc1nc(=O)c2[nH]c(=O)cnc2[nH]1 | inactive
C[C@@H]1CN([C@@H](C)CO)C(=O)c2cc(NC(=O)NC3CCCCC3)ccc2O[C@@H](C)CCCCO[C@H]1CN(C)CC1CCCCC1 | inactive
O=C(c1cccnc1)N1C[C@H]2[C@@H](c3ccccc31)[C@@H](CO)N2C(=O)CN1CCOCC1 | inactive
